Assay [1] has as its target Calcium and integrin-binding protein 1 (Homo sapiens) (UniProt Q99828). Description: Primary qHTS for Identification of Calcium Integrin Binding Protein 1 (CIB1) Competitor (AID 1508620).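 Also: GST tagged CIB1 binding a fluorescein labelled alphaIIb integrin peptide tracer; top concentration of the series differs between compounds.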 The procedure, abridged:
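Fluorescence polarization competition: GST-tagged CIB1 (1 uM final) preincubated with compound 15 min at room temperature, then FITC-labelled alphaIIb peptide (100 nM final) added. After 15 min at room temperature, polarization read at Ex 480/Em 540.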
In general terms: Quantitative high-throughput screening tests each substance at several concentrations.

A short description of assay [2]: Primary qHTS for inhibitors of nuclear receptor binding SET domain protein 2 (NSD2) in an isogenic RCH-ACV NSD2 p.E1099K mutant (9B) (AID 1645876). Also: nearly all actives have a fitted effect of over 70% in size. Also: potency is read from the fitted curve at half-maximal effect.
Assay [3] in a line: Primary qHTS for inhibitors of nuclear receptor binding SET domain protein 2 (NSD2) in an RCH-ACV wild type WT cells (2C) (AID 1645877). Also: nearly all actives have a fitted effect of over 70% in size. Also: potency is read from the fitted curve at half-maximal effect.

Inconclusive results are not listed. Unmarked numbers belong to inactive results. Active and inactive are the calls of the source. Calls follow the shape of the dose curve; as a rule, active = well fitted curve in the direction sought with a large enough effect; inconclusive = small, poorly fitted or top-dose-only effect, or another doubt; inactive = no such curve, though single readings can be large; an effect the other way counts as inactive or inconclusive.
% is scaled to controls: 0 for no effect and ±100 for the full control effect.

Sequence of Calcium and integrin-binding protein 1 (Homo sapiens) (Q99828 whole entry, looked up): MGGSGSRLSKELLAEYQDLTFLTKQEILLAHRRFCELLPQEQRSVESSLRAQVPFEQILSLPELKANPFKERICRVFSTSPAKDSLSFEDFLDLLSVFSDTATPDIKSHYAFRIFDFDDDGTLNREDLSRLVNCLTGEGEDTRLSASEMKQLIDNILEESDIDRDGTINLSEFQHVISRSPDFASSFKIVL

For `CN(C)CC(c1ccc(O)cc1)C1(O)CCCCC1` (stereo not drawn), the Potency result in assay [1], in assay [2] and in assay [3] was “inactive” each time.
Turning to `CC1=C[C@@H]2[C@H]3[C@@H]4O[C@@](C)(CC[C@H]4O)[C@H]3CC(=O)[C@]23C(=O)N[C@@H](CC(C)C)[C@@H]3[C@@H]1C`, the Potency result in assay [1], in assay [2] and in assay [3] was “inactive” throughout.
With `C[C@@H]1O[C@@H](O[C@H]2[C@@H]3C=CO[C@@H](O[C@@H]4O[C@H](CO)[C@@H](O)[C@H](O)[C@H]4O)[C@@H]3[C@@]3(CO)O[C@@H]23)[C@H](OC(=O)/C=C/c2ccc(O)cc2)[C@H](O)[C@H]1O`, the Potency entry in assay [1], in assay [2] and in assay [3] was “inactive” throughout.
In the case of `CC1(C(=O)O)CCCC2(C)C3CCC4CC3(CCC12)CC4C(=O)O` (stereo not drawn), the Potency result in assay [1], in assay [2] and in assay [3] was “inactive” each time.
`CC(C)C1(O)NC(=O)C(CC2(O)c3ccccc3N3C(=O)C(C)(C)NC32)n2c1nc1ccccc1c2=O` (stereo not drawn): the Potency result in assay [1], in assay [2] and in assay [3] was “inactive” each time.
Turning to `CC(C)=CCc1cc(O[C@@H]2O[C@H](CO[C@@H]3OC[C@](O)(CO)[C@H]3O)[C@@H](O)[C@H](O)[C@H]2O)ccc1O`, the Potency result in assay [1], in assay [2] and in assay [3] was “inactive” each time.
For the molecule `CC1(C)C2CC[C@@]34CC(CC[C@H]3[C@]2(C)CC[C@@H]1O[C@@H]1O[C@H](CO)[C@@H](O)[C@H](O)[C@H]1O)[C@](C)(O)C4` (stereo partly drawn), the Potency result in assay [1], in assay [2] and in assay [3] was “inactive” in each case.
Turning to `O=C(O)c1ccnc(-c2cc(C(=O)NCCc3ccccc3)ccn2)c1`, the Potency result in assay [1], in assay [2] and in assay [3] was “inactive” each time.
With `O=C(O[C@H]1[C@H](Oc2ccc(O)cc2CO)O[C@H](CO)[C@@H](O)[C@@H]1O)c1ccccc1`, the Potency entry in assay [1], in assay [2] and in assay [3] was “inactive” each time.
On to `CC1(C)CC2C(O)C3=C(CC(C)(O)C2C1)C(=O)OC3` (stereo not drawn), for which the Potency entry in assay [1], in assay [2] and in assay [3] was “inactive” each time.
With `COC(=O)C1=CO[C@@H](O[C@@H]2O[C@H](CO)[C@@H](O)[C@H](O)[C@H]2O)[C@H]2[C@@H]1[C@H](O)C[C@]2(C)O`, the Potency entry in assay [1], in assay [2] and in assay [3] was “inactive” each time.
Turning to `C=CC(C)(CCC=C(C)C)O[C@@H]1O[C@H](CO)[C@@H](O)[C@H](O)[C@H]1O` (stereo partly drawn), the Potency result in assay [1], in assay [2] and in assay [3] was “inactive” in each case.
Consider `COc1cc(/C=C/C(=O)O[C@@H]2C[C@@](O)(C(=O)O)C[C@@H](O)[C@@H]2O)ccc1O`, for which the Potency result in assay [1], in assay [2] and in assay [3] was “inactive” in each case.
Turning to `CC1(C)C[C@@H]2[C@H](C1)[C@@]1(C)C[C@]13C(O)OC[C@]3(O)[C@H]2O` (stereo partly drawn), the Potency entry in assay [1], in assay [2] and in assay [3] was “inactive” each time.
`CC(=O)OCC1OC(OC2COC(OC3COC(OC4C(OC5C(CO)OC(OC6CCC7(C)C(CCC8(C)C7CC=C7C9CC(C)(C)CCC9(C(=O)OC9OC(CO)C(O)C(O)C9OC9OCC(OC%10OCC(O)(CO)C%10O)C(O)C9O)C(O)CC78C)C6(C)C)C(O)C5O)OCC(O)C4O)C(O)C3O)C(O)C2O)C(OC(=O)/C=C/c2ccccc2)C(O)C1OC(C)=O` (stereo not drawn): in assay [1], the activity change, negative = inhibition is -1.97% [at 12.4 µM]. Also, the Potency is 1250 nM (active) in assay [2] and 1990 nM (active) in assay [3].
Regarding `C=C(C)[C@@H]1CC[C@]2(C)CC[C@]3(C)C(CCC4[C@@]5(C)CC[C@H](O)C(C)(C)C5CC[C@]43C)C12` (stereo partly drawn), the Potency result in assay [1], in assay [2] and in assay [3] was “inactive” each time.
Consider `CC(C)=C1CC2[C@](C)(CC[C@@H](OC(=O)C3(C)OC3C)[C@@]2(C)O)CC1=O` (stereo partly drawn), for which the Potency entry in assay [1], in assay [2] and in assay [3] was “inactive” each time.
Regarding `CC(C)C(O)(CO)CCO[C@@H]1O[C@H](CO[C@H]2OC[C@](O)(CO)[C@H]2O)[C@@H](O)[C@H](O)[C@H]1O` (stereo partly drawn), the Potency entry in assay [1], in assay [2] and in assay [3] was “inactive” throughout.
On to `CC(C)c1ccc2c(c1)[C@H](O)CC1[C@@](C)(C(=O)O)CCC[C@]21C` (stereo partly drawn), for which the Potency entry in assay [1], in assay [2] and in assay [3] was “inactive” in each case.
On to `Cc1sc(C)c(C(=O)NC2(c3ccc(C(=O)O)cc3)CC2)c1Cc1ccc(C(F)(F)F)cc1`, for which the Potency entry in assay [1], in assay [2] and in assay [3] was “inactive” in each case.
In the case of `Cc1cc(O[C@@H]2O[C@H](COC(=O)CC(=O)O)[C@@H](O)[C@H](O)[C@H]2O)c(C(C)C)cc1O`, the Potency entry in assay [1], in assay [2] and in assay [3] was “inactive” in each case.
For the molecule `CC(=O)OC[C@@]12C(=O)C[C@@H](C)[C@]3(C[C@@H](c4ccoc4)OC3=O)[C@H]1CC[C@H](OC(C)=O)[C@]21CO1`, the Potency result in assay [1], in assay [2] and in assay [3] was “inactive” each time.
Turning to `CC1(C)C(=O)N2c3ccccc3C(O)(CC(C(=O)O)n3cnc4ccccc4c3=O)C2N1O` (stereo not drawn), the Potency entry in assay [1], in assay [2] and in assay [3] was “inactive” in each case.
For the molecule `C=C(C(=O)O)[C@@H]1CC[C@@]2(C)CC[C@@H](O)C(=C)C2C1` (stereo partly drawn), the Potency result in assay [1], in assay [2] and in assay [3] was “inactive” each time.
Regarding `CC(NC(=O)c1ccccc1N)C(=O)O` (stereo not drawn), the Potency result in assay [1], in assay [2] and in assay [3] was “inactive” throughout.
Consider `O=C(OCC1OC(Oc2ccc(O)cc2COC(=O)C2(O)C(O)CCC(=O)C2OC(=O)C2C=CCC2)C(OC(=O)C2C=CCC2)C(O)C1O)C1C=CCC1` (stereo not drawn), for which the Potency result in assay [1], in assay [2] and in assay [3] was “inactive” in each case.

Source of the values: PubChem BioAssay (NCATS).
